Compound activity (PubChem)
Shn3 inh set2: reduction of Shn3 3'UTR firefly luciferase signal, primary screen, Schnurri-3 inhibitor project, cell-based, Clone20 osteoblasts, set 2; Clone20 osteoblast Shn3 3'UTR firefly luciferase, 24 h; inhibition, % at 12.5 µM; hit rate 0.52% among 360,000; AID 588674, 2011;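 active = mean inhibition of at least 75% with every replicate also reaching 75%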
Gli-Sufu block: Gli-Sufu pathway antagonists, primary screen, luciferase luminescence, Sufu-KO-LIGHT cells, uHTS; Sufu-KO-LIGHT fibroblasts, Gli luciferase reporter luminescence; inhibition, % at 5 µM; hit rate 0.74% among 340,000;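 active = inhibition above about 55%, limit read from the data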
697 NFkB inh: inhibitors of PMA/ionomycin-induced NF-kB reporter, 697 cells, primary screen, B-cell NF-kB inhibitor project, cell-based, luminescence, uHTS; hit rate 0.33% among 330,000; inhibition, % at 4 µM; 697 B-cell NF-kB luciferase reporter, 16 h; in the data active = inhibition above about 35%
Mdm2-MdmX inh: inhibitors of human Mdm2-MdmX association, primary screen, cell-based, luminescence, split luciferase, SaOS-2, uHTS. Protein Mdm4 (Homo sapiens) + E3 ubiquitin-protein ligase Mdm2 (Homo sapiens), …. SaOS-2 split-luciferase Mdm2/MdmX complementation. hit rate 3% among 330,000. inhibition, % at 8 µM;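 active = inhibition of at least 50% at 8 µM in the primary screen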
Jurkat NFkB inh: inhibitors of induced NF-kB luciferase reporter, primary screen, TCR NF-kB activation inhibitor project, cell-based, luminescence, uHTS; Jurkat, PMA/ionomycin-induced NF-kB luciferase reporter; hit rate 0.53% among 330,000; AID 435003, 2010; inhibition, % at 4 µM; in the data active = inhibition above about 50%
Mdm2 MdmX conf: Mdm2-MdmX complex disruptors, retested hits, confirmation, luminescence, single concentration | shares compounds with Mdm2-MdmX inh | Mdm2-MdmX binding, luminescent assay | inhibition, % at 8 µM | hit rate 55% among 10,000; in the data active = inhibition above about 40%
Full FLuc ctr: full-length luciferase signal inhibition, confirmation, counter-screen for Mdm2/MdmX interaction inhibitor project, cell-based, single concentration, SaOS-2; inhibition, % at 8 µM; SaOS-2 full-length luciferase counterscreen, luminescence; shares compounds with Mdm2-MdmX inh; hit rate 77% among 6,200;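 active = mean inhibition at 8 µM reaching about 37%, which flags the compound as non-specific, limit read from the data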;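 note: p53-null SaOS-2 cells with luciferase driven by a doxycycline-inducible promoter; compound on cells about two nights before reading with doxycycline added after day one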
Hits are given with their value. Shown are actives, neighbours in structure and some others; about 3.8% of the full set was active somewhere.

What do the screens show for `CC(=O)c1ccc(Sc2nnnn2-c2ccccc2)c([N+](=O)[O-])c1`?
Shn3 inh set2: inactive; Gli-Sufu block: inactive; 697 NFkB inh: inactive; Mdm2-MdmX inh: 85; Jurkat NFkB inh: inactive; Mdm2 MdmX conf: 58; Full FLuc ctr: inactive

How did COc1cccc(/C=C2/Sc3ccc(C(=O)NCCCN4CCCC4)cc3NC2=O)c1 do in these assays?
Shn3 inh set2: inactive; Gli-Sufu block: inactive; 697 NFkB inh: inactive; Mdm2-MdmX inh: inactive; Jurkat NFkB inh: inactive

Results for O=C(NCCCc1ccccc1)c1cccc(Br)c1 ?
Shn3 inh set2: inactive; Gli-Sufu block: inactive; 697 NFkB inh: inactive; Mdm2-MdmX inh: inactive; Jurkat NFkB inh: inactive

Results for CCOC(=O)COc1ccc(/C=C/[N+](=O)[O-])c(OCC(=O)OCC)c1 ?
Shn3 inh set2: inactive; Gli-Sufu block: inactive; 697 NFkB inh: inactive; Mdm2-MdmX inh: 100.2; Jurkat NFkB inh: inactive; Mdm2 MdmX conf: 70.3; Full FLuc ctr: inactive

Results for Cc1c(F)cccc1NS(=O)(=O)c1ccc2c(c1)c(=O)n(C)c(=O)n2C ?
Shn3 inh set2: inactive; Gli-Sufu block: inactive; 697 NFkB inh: inactive; Mdm2-MdmX inh: inactive; Jurkat NFkB inh: inactive

How did COc1cc(-c2cc3nc(NCc4ccco4)ccn3n2)cc(OC)c1OC do in these assays?
Shn3 inh set2: inactive

Results for C/C(=C\c1ccccc1)C(=O)c1c(C)cc(C)[nH]c1=O ?
Shn3 inh set2: inactive; Gli-Sufu block: inactive; 697 NFkB inh: inactive; Mdm2-MdmX inh: 57.9; Jurkat NFkB inh: inactive; Mdm2 MdmX conf: inactive

Results for Cn1ncc2c(NCc3ccccc3)ncnc21 ?
Shn3 inh set2: inactive; Gli-Sufu block: inactive; 697 NFkB inh: inactive; Mdm2-MdmX inh: inactive; Jurkat NFkB inh: inactive

Results for COCCNC(=O)c1cccc2c(-c3ccnn3C)coc12 ?
Shn3 inh set2: inactive

How did Cc1ccc(-c2nnc(N3CCN(c4ccccn4)CC3)c3ccccc23)cc1 do in these assays?
Shn3 inh set2: inactive; Gli-Sufu block: inactive; 697 NFkB inh: inactive; Mdm2-MdmX inh: 57; Jurkat NFkB inh: inactive; Mdm2 MdmX conf: 54; Full FLuc ctr: 48

What do the screens show for `CSc1sc(C(=O)NCC2CC2)cc1S(=O)(=O)C(C)C`?
Shn3 inh set2: inactive; Gli-Sufu block: inactive; 697 NFkB inh: inactive; Mdm2-MdmX inh: inactive; Jurkat NFkB inh: inactive

How did Cc1ccc(C2CC(c3ccccc3)=NN2c2ccc(S(N)(=O)=O)cc2)cc1 (centres undefined) do in these assays?
Shn3 inh set2: inactive

How did O=C(COc1ccc(Cl)cc1Br)Nc1cccc(S(=O)(=O)N2CCCC2)c1 do in these assays?
Shn3 inh set2: inactive; Gli-Sufu block: inactive; 697 NFkB inh: inactive; Mdm2-MdmX inh: inactive; Jurkat NFkB inh: inactive

Results for COc1ccc2c(CC(=O)Nc3ncc(C)s3)coc2c1 ?
Shn3 inh set2: inactive; Gli-Sufu block: inactive; 697 NFkB inh: inactive; Mdm2-MdmX inh: 66; Jurkat NFkB inh: inactive; Mdm2 MdmX conf: 66; Full FLuc ctr: active

What do the screens show for `CCCCN(CC)CCNC(=O)c1cc2c(=O)n(C)c3ccccc3c2s1`?
Shn3 inh set2: inactive; Gli-Sufu block: inactive; 697 NFkB inh: inactive; Mdm2-MdmX inh: inactive; Jurkat NFkB inh: inactive

Results for O=C(Nc1nc(-c2ccccn2)cs1)c1ncc(Cl)c(Cl)c1Cl ?
Shn3 inh set2: inactive; Gli-Sufu block: inactive; 697 NFkB inh: inactive; Mdm2-MdmX inh: 74.3; Jurkat NFkB inh: inactive; Mdm2 MdmX conf: inactive

How did CN(C(=O)c1cncc(Br)c1)C1C2CC3CC(C2)CC1C3 (centres undefined) do in these assays?
Shn3 inh set2: inactive; Gli-Sufu block: inactive; 697 NFkB inh: inactive; Mdm2-MdmX inh: inactive; Jurkat NFkB inh: inactive

How did NS(=O)(=O)c1ccc(NC(=O)COC(=O)Cc2c[nH]c3ccccc23)cc1 do in these assays?
Shn3 inh set2: inactive; Gli-Sufu block: inactive; 697 NFkB inh: inactive; Mdm2-MdmX inh: inactive; Jurkat NFkB inh: inactive

What do the screens show for `CCC(C(=O)OCC(=O)NCc1ccc2c(c1)OCO2)c1ccccc1` (centres undefined)?
Shn3 inh set2: inactive; Gli-Sufu block: inactive; 697 NFkB inh: inactive; Mdm2-MdmX inh: inactive; Jurkat NFkB inh: inactive

How did COc1cc(/C=C/C(=O)OCC(=O)c2ccc(S(=O)(=O)N3CCCCC3)cc2)cc(OC)c1OC do in these assays?
Shn3 inh set2: inactive; Gli-Sufu block: inactive; 697 NFkB inh: inactive; Mdm2-MdmX inh: 56.0; Jurkat NFkB inh: inactive; Mdm2 MdmX conf: inactive

What do the screens show for `CCC1=Nc2cc(C(=O)N3CCCCC3)ccc2Sc2ccc(C)cc21`?
Shn3 inh set2: inactive; Gli-Sufu block: inactive; 697 NFkB inh: inactive; Mdm2-MdmX inh: inactive; Jurkat NFkB inh: inactive

How did Fc1ccc(-c2nc(-c3cccs3)[nH]c2-c2ccc(F)cc2)cc1 do in these assays?
Shn3 inh set2: inactive; Gli-Sufu block: inactive; 697 NFkB inh: inactive; Mdm2-MdmX inh: 51.6; Jurkat NFkB inh: inactive; Mdm2 MdmX conf: inactive; Full FLuc ctr: 78.5

How did COc1ccc(NC(=O)c2cc3c([nH]c4ccccc43)c(C)n2)cc1 do in these assays?
Shn3 inh set2: inactive; Gli-Sufu block: inactive; 697 NFkB inh: inactive; Mdm2-MdmX inh: inactive; Jurkat NFkB inh: inactive

How did O=C(Nc1cc([N+](=O)[O-])ccc1Cl)c1ccc2c(c1)OCO2 do in these assays?
Shn3 inh set2: inactive; Gli-Sufu block: inactive; 697 NFkB inh: inactive; Mdm2-MdmX inh: 74; Jurkat NFkB inh: inactive; Mdm2 MdmX conf: inactive

How did COc1ccc2cc3c(N)nn(C(=O)c4ccc(F)cc4)c3nc2c1 do in these assays?
Shn3 inh set2: inactive; Gli-Sufu block: inactive; 697 NFkB inh: inactive; Mdm2-MdmX inh: 82.3; Jurkat NFkB inh: inactive; Mdm2 MdmX conf: 89.0; Full FLuc ctr: 46.6

What do the screens show for `O=c1[nH]c2ccc([N+](=O)[O-])cc2nc1/C=C(\O)c1ccccc1`?
Shn3 inh set2: inactive; Gli-Sufu block: inactive; 697 NFkB inh: inactive; Mdm2-MdmX inh: 81; Jurkat NFkB inh: inactive; Mdm2 MdmX conf: inactive

Results for c1ccc(Nc2nc(NCc3ccco3)c3ccccc3n2)cc1 ?
Shn3 inh set2: inactive; Gli-Sufu block: 56; 697 NFkB inh: inactive; Mdm2-MdmX inh: 78; Jurkat NFkB inh: inactive; Mdm2 MdmX conf: inactive
